MEKK2 mut-MEK5 – MEK5 binding signal on mutant MEKK2 PB1, primary screen, biochemical, multiplex bead flow cytometry, Alexa488-MEK5; Alexa488-MEK5 binding to MEKK2 mutant; percent response, % at 10 µM; hit rate 0.35% among 290,000; AID 1530, 2009; in the data active means percent response above about 24%, passing the limit was not always enough
MEKK2 WT-MEK5 – modulators of MEK5 binding to wildtype MEKK2, primary screen, biochemical, multiplex bead flow cytometry, Alexa488-MEK5; Mitogen-activated protein kinase kinase kinase 2 (Homo sapiens), Q9Y2U5; Alexa488-MEK5 binding to MEKK2 WT; actives lie on both sides; binding response (% of control), % at 10 µM; hit rate 1.1% among 290,000; AID 1531, 2009; in the data active means binding response below about 67% or above about 130%
GRK2 inh – compounds blocking aptamer binding on GRK2 – biochemical, human GRK2, bead flow cytometry, HTS, primary screen. inhibition of aptamer binding, % at 10 µM. Beta-adrenergic receptor kinase 1 (Homo sapiens), P25098. hit rate 0.59% among 330,000. AID 488847, 2010. FAM-aptamer displacement from GRK2;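 active means inhibition of aptamer binding above 40%, roughly 3 SD of noise, on plates passing a quality check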;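 further: median bead fluorescence of bound FAM aptamer so fluorescent compounds give negative values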
Beta2AR agonist – beta2AR agonists driving receptor internalization, primary screen, cell-based, FAP fluorogen, flow cytometry. Am2.2-beta2AR cells. Beta-2 adrenergic receptor (Homo sapiens), P07550. AID 504454, 2011. hit rate 0.43% among 340,000. response, % (no concentration beside the values);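 active means response above a set limit, near 3 SD of response in nonfluorescent compounds, cut at about 42% in these data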
Target sequence (P07550 whole entry, looked up): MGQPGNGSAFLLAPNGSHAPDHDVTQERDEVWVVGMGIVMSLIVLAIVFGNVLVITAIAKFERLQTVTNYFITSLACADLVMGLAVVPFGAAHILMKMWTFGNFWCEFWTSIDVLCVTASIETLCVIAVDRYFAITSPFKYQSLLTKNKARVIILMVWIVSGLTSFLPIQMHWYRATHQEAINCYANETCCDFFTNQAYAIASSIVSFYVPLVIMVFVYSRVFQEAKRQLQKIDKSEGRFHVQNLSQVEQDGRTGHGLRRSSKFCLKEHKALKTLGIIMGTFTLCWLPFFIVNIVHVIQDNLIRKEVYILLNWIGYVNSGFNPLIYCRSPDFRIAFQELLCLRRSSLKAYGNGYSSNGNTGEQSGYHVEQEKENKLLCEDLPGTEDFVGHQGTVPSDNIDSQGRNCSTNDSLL
MEKK3 PB1 HTS – modulators of MEKK3-MEK5 PB1 binding, primary screen, biochemical, wildtype MEKK3, multiplex bead flow cytometry, Alexa488-MEK5; hit rate 1.4% among 290,000; bead-based flow cytometry, Alexa488-MEK5 binding to MEKK3; actives lie on both sides; 0 = blocked by unlabeled MEK5, 100 = vehicle; binding response (% of control), % at 10 µM;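 active means binding response more than 3 SD above or below the average of its plate-row segment, actives on both sides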;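 further: Alexa488 bead fluorescence after subtracting the streptavidin-only scavenger bead signal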
MEKK2wt confirm – modulators of MEK5 binding to wildtype MEKK2, confirmation, biochemical, single concentration, multiplex bead flow cytometry; shares compounds with MEKK3 PB1 HTS; Alexa488-MEK5 binding to MEKK2 WT; actives lie on both sides; hit rate 2.4% among 5,900; binding response (% of control), % at 10 µM; AID 1892, 2009; in the data active means binding response below about 16% or above about 210%; inactive means in between
MEKK2mut confirm – mutant MEKK2 PB1-MEK5 binding signal retest – biochemical, single concentration, multiplex bead flow cytometry, confirmation; shares compounds with MEKK3 PB1 HTS; Alexa488-MEK5 binding to MEKK2 mutant; percent response, % at 10 µM; hit rate 2% among 5,900; AID 1893, 2009; in the data active means percent response mostly above about 71%, no sharp cut-off; inactive means mostly below about 38%;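 further: higher means compound restores mutant binding toward wildtype level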
MEKK3 confirm – MEKK3 wild-type PB1 binding to MEK5, inhibitors, confirmation, biochemical, bead multiplex flow cytometry, single concentration, wildtype; shares compounds with MEKK3 PB1 HTS; Alexa488-MEK5 binding to MEKK3; hits give low values; binding response (% of control), % at 10 µM; hit rate 1.8% among 5,900; AID 1894, 2009;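 active means binding response below 72% of control, or above a set upper limit, though filed actives all read lower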;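 further: 100% = DMSO only wells and 0% = binding blocked by excess unlabeled MEK5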
Starred values were filed as active, the others as inactive; i = inactive; . = no result given; [ ] = another dose, or the depositor's remark. Rows were chosen to be rich in hits. Some 2.9% of all compounds tested hit in one or more screens of this group.

SMILES | MEKK2 mut-MEK5 | MEKK2 WT-MEK5 | GRK2 inh | Beta2AR agonist | MEKK3 PB1 HTS | MEKK2wt confirm | MEKK2mut confirm | MEKK3 confirm
COc1cccc2[nH]c3c(N4CCC(C)CC4)ncnc3c12 | -7.0 | 104.0 | 2.0 | -1.1 | 90.0 | . | . | .
COc1ccc(Br)cc1CN1CCN(Cc2c[nH]c3ccccc23)CC1 | 27.0* | 117.0 | 0.0 | 24.7 | 94.0 | 138.0 | 19.0 | 107.0
COc1ccccc1-c1ccc(SCc2cccc(F)c2)nn1 | -3.0 | 97.0 | 0.0 | 0.0 | 101.0 | . | . | .
COc1ccc(-c2coc3cc(O)cc(O)c3c2=O)cc1OC | 30.0 | 116.0 | 0.0 | 4.6 | 132.0* | 105.0 | -4.0 | 104.0
COc1ccc(CNC(=S)Nc2ccc3nc(N4CCN(C)CC4)cc(C)c3c2)cc1 | 30.0 | 152.0* | 0.0 | 4.5 | 117.0 | 118.0 | 9.0 | 101.0
COc1ccc(C2=NN(C(=O)CSc3nc4ccccc4s3)C(c3ccc(OC)cc3)C2)cc1 (configuration not stated) | 0.0 | 99.0 | 1.0 | 11.0 | 148.0* | 87.0 | -6.0 | 92.0
Cc1[nH]c2ccccc2c1CN1CCC(Cc2ccccc2)CC1 | 30.0 | 145.0* | 0.0 | 28.1 | 103.0 | 138.0 | 28.0 | 107.0
COc1ccc(C(C)=O)cc1CSc1ccc(S(=O)(=O)N2CCCCC2)cn1 | . | . | 14.0 | -6.5 | . | . | . | .
C=CCC(NCc1ccco1)c1ccc(OC)cc1OC (configuration not stated) | -6.0 | 93.0 | 3.0 | . | 92.0 | . | . | .
O=C(/C(=C(\[O-])c1ccccc1)[n+]1ccc2ccccc2c1)c1ccc(Cl)cc1 | 1.0 | 100.0 | 0.0 | 4.9 | 98.0 | . | . | .
CCN(CC)CCN1C(=O)C(=O)/C(=C(/O)c2ccc(S(=O)(=O)N3CCOCC3)cc2)C1c1ccc(C)cc1 (configuration not stated) | 1.0 | 99.0 | 6.0 | -2.7 | 103.0 | . | . | .
COc1ccc(C(=O)Nc2ccc(N3CCN(C(=O)c4ccccc4C)CC3)cc2)cc1 | 1.0 | 100.0 | 0.0 | 5.0 | 96.0 | . | . | .
COc1ccccc1C=NN=Cc1ccccc1OC | . | . | . | -3.8 | . | . | . | .
O=C(NCc1ccccc1)C(=O)NCC1CCCN1S(=O)(=O)c1cccs1 (configuration not stated) | . | . | 0.0 | -5.7 | . | . | . | .
CCN(CC(=O)Nc1ccccc1C(F)(F)F)C(=O)c1ccccc1OCc1ccc(F)cc1 | . | . | . | -1.2 | . | . | . | .
CCc1nc(SCC(=O)O)c(C#N)c2c1CCCC2 | -14.0 | 89.0 | 0.0 | 6.5 | 97.0 | . | . | .
Cc1ccc(S(=O)(=O)N2CCCCC2)cc1 | 9.0 | 104.0 | 0.0 | 8.6 | 108.0 | . | . | .
CCOC(=O)c1sc2nc(C(C)C)c3c(c2c1N)CCC3 | 0.0 | 108.0 | 0.0 | -8.4 | 138.0* | 147.0 | 39.0 | 112.0
CC(=O)Nc1cccc(-c2nnc(-c3ccc(C)cc3)o2)c1 | 5.0 | 105.0 | 0.0 | -5.1 | 107.0 | . | . | .
CC(=O)N1CCc2cc(S(=O)(=O)NCCC(=O)N3CCc4ccccc4C3)ccc21 | 2.0 | 102.0 | 1.0 | 5.9 | 100.0 | . | . | .
COc1ccc(C(=O)OCC(=O)c2ccc3c(c2)NC(=O)CO3)cc1S(=O)(=O)N1CCOCC1 | . | . | 0.0 | -2.3 | . | . | . | .
FC(F)(F)c1nnc2ccc(N3CCCC3)nn12 | 5.0 | 108.0 | 0.0 | -16.6 | 103.0 | . | . | .
CCN(CC)CCNCc1cc(Cl)ccc1OCc1ccccc1F | 15.0 | 143.0 | 0.0 | -1.6 | 98.0 | . | . | .
Cc1ccc(Oc2cc([N+](=O)[O-])cc3c2C(=O)Nc2ccccc2O3)cc1 | -2.0 | 94.0 | 6.0 | -67.0 | 130.0* | 95.0 | -4.0 | 100.0
COc1cc(/C=C/C(=O)OCC(=O)Nc2ccc(C)c(S(=O)(=O)N3CCCCC3)c2)ccc1O | 0.0 | 108.0 | 1.0 | -0.6 | 147.0* | 103.0 | -6.0 | 103.0
SMILES | MEKK2 mut-MEK5 | MEKK2 WT-MEK5 | GRK2 inh | Beta2AR agonist | MEKK3 PB1 HTS | MEKK2wt confirm | MEKK2mut confirm | MEKK3 confirm
CC1CN(c2ccc([N+](=O)[O-])c(NCCOc3ccccc3)c2)CC(C)N1 (configuration not stated) | 18.0 | 170.0* | 0.0 | 10.6 | 109.0 | 140.0 | 22.0 | 107.0
Cc1ccc(CSCCNS(C)(=O)=O)cc1 | -4.0 | 91.0 | 1.0 | 5.3 | 58.0*[inhibitor] | 100.0 | 2.0 | 101.0
Cc1cc2c(c(C)c1Br)C(c1ccc3c(c1)OCO3)CC(=O)O2 (configuration not stated) | . | . | 3.0 | 11.9 | . | . | . | .
CN(CC(=O)Nc1cccc2c1CCCC2)S(=O)(=O)c1ccccc1 | -4.0 | 88.0 | 0.0 | 3.1 | 80.0*[inhibitor] | 99.0 | 6.0 | 100.0
CCS(=O)(=O)N1CCN(S(=O)(=O)c2ccc3ccccc3c2)CC1 | 3.0 | 107.0 | 0.0 | 1.8 | 107.0 | . | . | .
CN(C(=O)NC(=O)C1=C(N2CCOCC2)/C(=C/c2ccccc2)CC1)S(C)(=O)=O | -28.0 | -2.0*[inhibitor] | 2.0 | -4.7 | 2.0*[inhibitor] | 107.0 | 9.0 | 102.0
CC(=O)c1cccc(N(C(=O)Cn2nnc3ccccc32)C(C(=O)NCc2ccccc2)c2ccccn2)c1 (configuration not stated) | 2.0 | 105.0 | 3.0 | -2.9 | 130.0* | 94.0 | 4.0 | 97.0
O=C(NC(=S)NCCC1=CCCCC1)c1cncc(Br)c1 | 0.0 | 106.0 | 2.0 | -12.1 | 152.0* | 99.0 | 1.0 | 104.0
COc1ccc(/C=N/NC(=S)NC2CCS(=O)(=O)C2)cc1OC (configuration not stated) | 12.0 | 117.0 | 3.0 | -2.5 | 123.0* | 103.0 | -1.0 | 99.0
CCc1nnc(NC(=O)CSc2ccc(-c3ccccc3OC)nn2)s1 | -3.0 | 83.0 | 0.0 | 2.5 | 67.0*[inhibitor] | 97.0 | -3.0 | 100.0
COc1ccccc1NC(=O)CN1CCC(n2c(C)nc3cc(F)ccc32)CC1 | -16.0 | 2.0*[inhibitor] | 0.0 | 9.8 | 2.0*[inhibitor] | 106.0 | 5.0 | 106.0
COc1ccc(C(=O)OCC(=O)NCc2ccc3c(c2)OCO3)cc1S(=O)(=O)N1CCOCC1 | . | . | 1.0 | -3.6 | . | . | . | .

Screening results as filed in PubChem.
